# In the library only some 21% were active in any assay of this set; here they are far more common.
# Shiga toxin inh – inhibitors of Shiga toxin in Vero cells | 290,000 compounds, 9.2% hits | inhibition, % at 38.7 µM | Vero cells, Shiga toxin protein synthesis inhibition reporter; in the data active means inhibition mostly above about 28%, no sharp cut-off; inactive means mostly below about 43%; further: 0% is about no effect
# NS1 inh – influenza NS1 inhibition; 270,000 compounds, 0.4% hits; Potency, µM (titrated, usually from 46.1 µM), without a hit: at the highest dose activity, positive = more growth; further: potency means the concentration at half of the fitted maximal effect; actives are rising curves; nearly all actives have a fitted effect of over 50% in size
#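 OD600 was taken as the measure of yeast growth restored by compound in an NS1-expressing S. cerevisiae strain. Cells had been washed out of glucose medium and diluted 1:100 into galactose -URA medium, pH 6.0.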
# Pf growth 48h – inhibits P. falciparum growth in the first generation, 48 h; P. falciparum luciferase growth in erythrocytes, 48 h; Potency, µM (highest dose often 28.7 µM), for the others: at the top dose activity change, negative = inhibition, actives largely listed as inhibitors; 310,000 compounds, 5.9% hits; AID 504832; active means well fitted inhibition curve with a large enough effect; inconclusive means small, poorly fitted or top-dose-only effect, or another doubt; inactive means no such curve, though single readings can be large or run the other way; further: potency means the concentration at half of the fitted maximal effect; on the % scale 0 is the no-effect control and ±100 the full control effect
#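 Growth was read as firefly luciferase luminescence after a 48 h, 37 C, 5% CO2 exposure of compounds to reporter-bearing P. falciparum cultures (0.1% parasitemia, 2% hematocrit final) in Albumax-supplemented RPMI 1640.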
# CHX counter – affects cycloheximide protein synthesis inhibition readout, counter-screen. AID 2314. max response, %. cell reporter, cycloheximide protein synthesis inhibition counterscreen. 300,000 compounds, 12% hits; in the data active means max response mostly above about 13%, no sharp cut-off; inactive means mostly below about 14%; further: read at 38.3 µM for the half of the compounds with a filed dose; 0% is about no effect
# Pf growth 96h – P. falciparum growth inhibition at 96 hour, primary screen for plastid delayed-death inhibitors; P. falciparum luciferase reporter growth, 96 h; Potency, µM (series often up to 28.7 µM), without a hit: top-dose activity change, negative = inhibition, most hits filed as inhibitors; 320,000 compounds, 6.9% hits; AID 504834; active means well fitted inhibition curve with a large enough effect; inconclusive means small, poorly fitted or top-dose-only effect, or another doubt; inactive means no such curve, though single readings can be large or run the other way; further: potency means the concentration at half of the fitted maximal effect; on the % scale 0 is the no-effect control and ±100 the full control effect
#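 Delayed-death screen, second-generation endpoint: infected erythrocytes, 2% hematocrit, 0.05% parasitemia final; 96 hours at 37 C, 5% CO2; luciferase detection reagent; luminescence decrease equals reduced growth.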
# SARS PLpro yeast – inhibitors of SARS-CoV papain-like protease in yeast; AID 485353; 330,000 compounds, 0.19% hits; Potency, µM (highest dose often 32.9 µM), inactives show at the top dose activity, positive = growth rescue, most hits filed as activators; S. cerevisiae expressing SARS-CoV PLpro, growth rescue; further: potency means the concentration at half of the fitted maximal effect; 0% is about no effect; nearly all actives have a fitted effect of over 55% in size
# An asterisk follows results filed as active; i = inactive; ? = inconclusive; / = not tested or not shown; [ ] = remark or other dose. Unless noted, the call rests on the fitted dose curve.
SMILES,Shiga toxin inh,NS1 inh,Pf growth 48h,CHX counter,Pf growth 96h,SARS PLpro yeast
O=C(CCSc1nc(-c2ccco2)cc(C(F)(F)F)n1)N1CCCc2ccccc21,21,-35%,15µM*,5,/,-16%
CC(C)(C)OC(=O)NCCCC[C@H](NC(=O)c1nc[nH]c1C(=O)N1CCN(C(=O)OC(C)(C)C)CC1)C(=O)OC(C)(C)C,-18,0%,?,1,8.3µM*,-2%
O=C(c1cccc2nccnc12)N1CCCC(Nc2ccc(F)c(F)c2)C1 (stereo not drawn),14,1%,47%,-2,7%,-2%
Cc1ccc([N+](=O)[O-])cc1NC(=O)Nc1cccc(F)c1,5,6%,7.4µM*,-1,?,10%
CCCC(=O)n1nc(-c2cccnc2)nc1NCc1ccccc1,-11,-11%,-11%,-2,4%,-1%
c1csc(-c2cn3ccc4ccccc4c3n2)c1,-18,2%,0.26µM*,1,105%,-1%
CC(C)n1c(SCc2ccc(Cl)cc2)nc2c1c(=O)[nH]c(=O)n2C,-12,1%,/,1,12µM*,6%
CC(=O)OC1CCC2(C)C(COc3ccc4ccc(=O)oc4c3)C(C)(O)CCC2C1(C)C (stereo not drawn),-12,-7%,?,-2,9.3µM*,-12%
COc1ccc(C(=O)Nc2c3c(nn2-c2ccc(Cl)cc2)CS(=O)(=O)C3)cc1,-3,-19%,?,-4,?,0%
CCOC(=O)c1cnn2c(C)cc(-c3ccc(F)cc3)nc12,53,-19%,55%,33*,48%,5%
O=C1CNC(=O)N1CC(O)Cn1c2ccccc2c2ccccc21 (stereo not drawn),-7,-1%,13%,-7,55%,4%
Cc1ccc(CNC(=O)CSc2n[nH]c(N)n2)cc1,-7,3%,21%,-2,?,-4%
COc1cc(NC(=O)c2cc(-c3cccs3)on2)cc(OC)c1OC,3,-66%,23%,14,0%,-13%
Clc1ccc(CSc2ncn(-c3ccccc3)n2)cc1,-7,-5%,-12%,31*,-18%,-30%
COc1cc(/C=C/C(=O)Nc2ccc(C)cc2)cc(OC)c1OC,-5,-15%,-7%,-3,?,-27%
CNC(=O)c1c(NC(=O)CCS(=O)(=O)c2ccc(C)cc2)sc2c1CCN(C(=O)OC)C2,/,/,?,/,?,1%
O=C(NCC(c1ccco1)N1CCOCC1)c1c(F)cccc1F (stereo not drawn),/,/,5%,/,14%,-1%
Cc1ccc2oc(C(=O)Nc3nonc3C)c(C)c2c1,67*,-11%,57%,28*,-15%,7%
CCN(CC(=O)Nc1ccccc1C(F)(F)F)C(=O)c1ccc2[nH]c3c(c2c1)CC(C)CC3 (stereo not drawn),/,/,15µM*,/,?,6%
Cc1ccc(-c2csc3ncnc(NCCN4CCOCC4)c23)cc1,-12,-16%,13µM*,-3,10µM*,11%
O=C(NN=Cc1ccccc1C(=O)O)c1cccc(S(=O)(=O)Nc2cccc(C(F)(F)F)c2)c1,/,/,/,/,/,4%
O=C(CN1CCN(S(=O)(=O)c2cccc(F)c2)CC1)NCC1(N2CCOCC2)CCCCC1,/,/,?,/,?,0%
CCOC(=O)C1CCN(C(c2cccnc2)c2c(NC(=O)c3ccco3)sc(C)c2C)CC1 (stereo not drawn),32,-35%,0.29µM*,21*,-4%,7%
C=CCSc1nnc(C)c(/C=C/Nc2ccc(Cl)cc2)n1,4,/,?,-3,?,0%
N#Cc1ccccc1OCC(=O)NNC(=O)CCNC(=O)c1ccccc1,/,/,/,/,/,0%
SMILES,Shiga toxin inh,NS1 inh,Pf growth 48h,CHX counter,Pf growth 96h,SARS PLpro yeast
Cc1ccc(C)c(N=Nc2ccc(O)c3ncccc23)c1,151*,/,2.1µM*,43*,?,?
CCOc1cc(-c2nc(-c3cc(OC)c(OC)c(OC)c3)no2)cc(OCC)c1OCC,/,2%,/,/,/,/
N/C(=N\O)c1ccc(NC(=O)c2ccc(Br)o2)cc1,81*,1%,113%,45*,-5%,-3%
Cc1ccc(C(=O)n2c(-c3ccccc3)cnc2SCC(=O)Nc2ccc(C)cc2C)cc1,48*,13%,32%,-2,14%,-3%
O=C(Nc1nc(-c2ccccc2)cs1)C1CCCCN1S(=O)(=O)c1ccccc1 (stereo not drawn),-13,-16%,?,8,53%,-3%
CCCCOc1ccc(Cc2c(Cl)nc(SC)nc2N2CCOCC2)cc1,-10,0%,13µM*,-1,45%,-40%
Cc1cccc(C)c1NC(=O)CN(C)C(=O)Cc1cccc(C(F)(F)F)c1,31*,4%,?,21,-21%,0%
CCCc1nc2c(=O)[nH]c3ccccc3c2o1,-10,-3%,?,22,-6%,14%
CCc1ccc(NC(=S)N2CCC(NC(=O)C3CCCCC3)CC2)cc1,-12,13%,14%,-1,-24%,-1%
COc1ccc(CN(C)C(=O)c2ccc(NC(=O)CC3SC(N4CCCC4)=NC3=O)cc2)c(OC)c1 (stereo not drawn),/,/,?,/,?,-1%
CCN(CC)CCNC(=O)c1ccc(NC(=O)/C=C/c2cc(OC)c(OC)c(OC)c2)cc1,-6,/,5.2µM*,-2,?,0%
CCN(CC)C(=O)C1CC(c2ccc(OC)cc2)=NO1 (stereo not drawn),82*,-4%,77%,40*,111%,-1%
CC(=O)c1c(C)[nH]c(C(=O)CSc2nc3ccccc3n2C)c1C,-10,4%,0%,-2,?,5%
Cc1cccc(-c2noc(CSc3ccccc3)n2)c1,67*,2%,128%,44*,54%,-7%
O=c1cc(CSc2nnc(-c3ccccc3)o2)c2ccccc2[nH]1,5,-6%,22%,10*,?,14%
Cc1ccc(NC(=O)c2cc(NC(=O)C3CC=CCC3C(=O)O)ccc2N2CCOCC2)cc1Cl (stereo not drawn),-24,16%,4%,-2,/,-5%
O=C(/C=C/c1ccccc1)NNC(=O)c1cccnc1,-9,-4%,17%,-3,15%,1%
CCOC(=O)c1c(NC(=O)C(Sc2ccccc2)c2ccccc2)sc(C(N)=O)c1C (stereo not drawn),-8,1%,?,-2,9.3µM*,1%
C=C1CCC[C@]2(C)C[C@H]3OC(=O)C(CNC(C)(CO)CO)[C@H]3CC12 (stereo partly drawn),-7,1%,/,-6,?,0%
COc1ccc(/C=C/C(=O)N2CCN(c3ccccn3)CC2)cc1OC,2,-15%,-6%,-3,12µM*,-1%
Fc1ccc(Sc2nc(-c3ccccc3)nnc2C(F)(F)F)cc1,-2,1%,8.3µM*,1,13µM*,-1%

# Screening data deposited in PubChem BioAssay by National Center for Advancing Translational Sciences (NCATS).
